{"source": "PubChem BioAssay (EPA / NIEHS)", "details_in_all_cases": "mRNA level, 48 h; actives raise or lower the signal", "key": {"[1]": {"read-out": "Insulin Like Growth Factor 1 (IGF1), IGF1 (gene 3479)", "test": "LTEA_HepaRG_IGF1: Life Technologies and Expression Analysis (LTEA) Assay for Insulin Like Growth Factor 1 (IGF1) using HepaRG (AID 2283506)", "how_it_was_run": "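Endpoint: IGF1 mRNA change by qRT-PCR, housekeeping-normalized, fitted bidirectionally relative to 0.5% DMSO vehicle. Human HepaRG cells were treated 48 h in serum-free induction medium, eight half-log concentrations topping at 100 uM.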"}, "[2]": {"read-out": "Intercellular Adhesion Molecule 1 (ICAM1), ICAM1 (gene 3383)", "test": "LTEA_HepaRG_ICAM1: Life Technologies and Expression Analysis (LTEA) Assay for Intercellular Adhesion Molecule 1 (ICAM1) using HepaRG (AID 2283507)", "how_it_was_run": "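ICAM1 transcript levels measured by qRT-PCR, normalized to three housekeeping genes (ACTB, GAPDH, POLR2A), after 48 h chemical exposure of HepaRG cells. Duplicate eight-point half-log series from 100 uM in 0.5% DMSO; gain or loss fitted against vehicle.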"}, "[3]": {"read-out": "Insulin-like growth factor-binding protein 1 (IGFBP1), IGFBP1 (gene 3484)", "test": "LTEA_HepaRG_IGFBP1: Life Technologies and Expression Analysis (LTEA) Assay for Insulin-like growth factor-binding protein 1 (IGFBP1) using HepaRG (AID 2283508)", "how_it_was_run": "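Read-out is qRT-PCR transcript level normalized to three housekeeping genes, fitted in both directions against 0.5% DMSO. Differentiated HepaRG cells received eight half-log concentrations (top 100 uM) in duplicate for 48 h in serum-free induction medium.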"}, "[4]": {"read-out": "Interleukin 6 (IL6), IL6 (gene 3569)", "test": "LTEA_HepaRG_IL6: Life Technologies and Expression Analysis (LTEA) Assay for Interleukin 6 (IL6) using HepaRG (AID 2283509)", "how_it_was_run": "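qRT-PCR read-out of IL6 transcript, normalized to three housekeeping genes, after 48 h chemical exposure of HepaRG cells; 8-point half-log series, top 100 uM, 0.5% DMSO vehicle. Bidirectional curve fitting against DMSO baseline.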"}, "[5]": {"read-out": "Interleukin 6 Receptor (IL6R), IL6R (gene 3570)", "test": "LTEA_HepaRG_IL6R: Life Technologies and Expression Analysis (LTEA) Assay for Interleukin 6 Receptor (IL6R) using HepaRG (AID 2283510)", "how_it_was_run": "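In this HepaRG screen, test chemicals act on cells for 48 h at up to 100 uM (eight half-log points, duplicate wells). IL6R expression is quantified by qRT-PCR after normalization to ACTB, GAPDH and POLR2A, with DMSO as baseline.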"}, "[6]": {"read-out": "Keratin 19 (KRT19), KRT19 (gene 3880)", "test": "LTEA_HepaRG_KRT19: Life Technologies and Expression Analysis (LTEA) Assay for Keratin 19 (KRT19) using HepaRG (AID 2283512)", "how_it_was_run": "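KRT19 transcript measured by TaqMan qRT-PCR, referenced to three housekeeping genes, after HepaRG cells received test chemicals for 48 h. Eight half-log concentrations, top 100 uM, 0.5% DMSO vehicle; increases and decreases both fitted.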"}, "[7]": {"read-out": "Lipase C (LIPC), LIPC (gene 3990)", "test": "LTEA_HepaRG_LIPC: Life Technologies and Expression Analysis (LTEA) Assay for Lipase C (LIPC) using HepaRG (AID 2283514)", "how_it_was_run": "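HepaRG, 48 h exposure, 8-pt half-log series from 100 uM in 0.5% DMSO, duplicates. Readout: LIPC mRNA by Fluidigm qRT-PCR, housekeeping-normalized (ACTB/GAPDH/POLR2A). Gain or loss fitted bidirectionally against DMSO baseline.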"}, "[8]": {"read-out": "Lipoprotein lipase (LPL), LPL (gene 4023)", "test": "LTEA_HepaRG_LPL: Life Technologies and Expression Analysis (LTEA) Assay for Lipoprotein lipase (LPL) using HepaRG (AID 2283515)", "how_it_was_run": "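HepaRG, 48 h exposure, 8-pt half-log dilutions from 100 uM, 0.5% DMSO vehicle, duplicates; qRT-PCR (Fluidigm array) of LPL mRNA vs housekeeping genes; bidirectional curve fit relative to DMSO baseline.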"}, "[9]": {"read-out": "JUN Transcription Factor, JUN (gene 3725)", "test": "LTEA_HepaRG_JUN: Life Technologies and Expression Analysis (LTEA) Assay for JUN Transcription Factor using HepaRG (AID 2283513)", "how_it_was_run": "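Gene-expression endpoint: JUN mRNA (qRT-PCR, normalized to three reference genes) in HepaRG cultures treated 48 h with chemicals, duplicate wells, 100 uM maximum with half-log dilutions; bidirectional fitting relative to 0.5% DMSO.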"}}, "note": "The source made the active and inactive calls. The calls were made as follows: active = hit-call score of the fitted dose curve at least 0.9, where 1 is the maximum; inactive = score below 0.9."}
{"smiles": "N#CN=C1SCCN1Cc1ccc(Cl)nc1", "values": [{"measurement": "outcome", "setting": "[1]", "result": "inactive"}, {"measurement": "outcome", "setting": "[2]", "result": "inactive"}, {"measurement": "outcome", "setting": "[3]", "result": "inactive"}, {"measurement": "outcome", "setting": "[4]", "result": "inactive"}, {"measurement": "outcome", "setting": "[5]", "result": "inactive"}, {"measurement": "outcome", "setting": "[6]", "result": "inactive"}, {"measurement": "outcome", "setting": "[7]", "result": "inactive"}, {"measurement": "outcome", "setting": "[8]", "result": "inactive"}]}
{"smiles": "CCNP(=S)(OC)O/C(C)=C/C(=O)OC(C)C", "note": "(stereo unspecified)", "values": [{"measurement": "AC50", "setting": "[1]", "result": "50 µM (active)"}, {"measurement": "outcome", "setting": "[2]", "result": "inactive"}, {"measurement": "outcome", "setting": "[3]", "result": "inactive"}, {"measurement": "outcome", "setting": "[4]", "result": "inactive"}, {"measurement": "outcome", "setting": "[5]", "result": "inactive"}, {"measurement": "AC50", "setting": "[6]", "result": "50 µM (active)"}, {"measurement": "outcome", "setting": "[7]", "result": "inactive"}, {"measurement": "AC50", "setting": "[8]", "result": "50 µM (active)"}]}
{"smiles": "N#Cc1c[nH]cc1-c1cccc2c1OC(F)(F)O2", "values": [{"measurement": "outcome", "setting": "[1]", "result": "inactive"}, {"measurement": "outcome", "setting": "[2]", "result": "inactive"}, {"measurement": "AC50", "setting": "[3]", "result": "69 µM (active)"}, {"measurement": "outcome", "setting": "[4]", "result": "inactive"}, {"measurement": "AC50", "setting": "[5]", "result": "19.6 µM (active)"}, {"measurement": "AC50", "setting": "[6]", "result": "23.9 µM (active)"}, {"measurement": "AC50", "setting": "[7]", "result": "46.7 µM (active)"}, {"measurement": "AC50", "setting": "[8]", "result": "7.8 µM (active)"}]}
{"smiles": "CO/N=C(/C1=NOCCO1)c1ccccc1Oc1ncnc(Oc2ccccc2Cl)c1F", "values": [{"measurement": "AC50", "setting": "[1]", "result": "10.6 µM (active)"}, {"measurement": "AC50", "setting": "[2]", "result": "29.4 µM (active)"}, {"measurement": "AC50", "setting": "[3]", "result": "20.3 µM (active)"}, {"measurement": "AC50", "setting": "[4]", "result": "28.4 µM (active)"}, {"measurement": "outcome", "setting": "[5]", "result": "inactive"}, {"measurement": "AC50", "setting": "[6]", "result": "13.3 µM (active)"}, {"measurement": "outcome", "setting": "[9]", "result": "inactive"}, {"measurement": "AC50", "setting": "[7]", "result": "30.1 µM (active)"}, {"measurement": "AC50", "setting": "[8]", "result": "23.2 µM (active)"}]}
{"smiles": "CNC(=O)N(C)c1nnc(C(C)(C)C)s1", "values": [{"measurement": "outcome", "setting": "[1]", "result": "inactive"}, {"measurement": "outcome", "setting": "[2]", "result": "inactive"}, {"measurement": "outcome", "setting": "[3]", "result": "inactive"}, {"measurement": "outcome", "setting": "[4]", "result": "inactive"}, {"measurement": "outcome", "setting": "[5]", "result": "inactive"}, {"measurement": "outcome", "setting": "[7]", "result": "inactive"}, {"measurement": "outcome", "setting": "[8]", "result": "inactive"}]}
{"smiles": "COCc1cnc(C2=NC(C)(C(C)C)C(=O)N2)c(C(=O)O)c1", "note": "(stereo unspecified)", "values": [{"measurement": "outcome", "setting": "[1]", "result": "inactive"}, {"measurement": "outcome", "setting": "[2]", "result": "inactive"}, {"measurement": "outcome", "setting": "[3]", "result": "inactive"}, {"measurement": "outcome", "setting": "[4]", "result": "inactive"}, {"measurement": "outcome", "setting": "[5]", "result": "inactive"}, {"measurement": "outcome", "setting": "[6]", "result": "inactive"}, {"measurement": "outcome", "setting": "[7]", "result": "inactive"}, {"measurement": "outcome", "setting": "[8]", "result": "inactive"}]}
{"smiles": "CC(C)=CC1C(C(=O)OCc2coc(Cc3ccccc3)c2)C1(C)C", "note": "(stereo unspecified)", "values": [{"measurement": "outcome", "setting": "[1]", "result": "inactive"}, {"measurement": "outcome", "setting": "[2]", "result": "inactive"}, {"measurement": "outcome", "setting": "[3]", "result": "inactive"}, {"measurement": "outcome", "setting": "[4]", "result": "inactive"}, {"measurement": "outcome", "setting": "[5]", "result": "inactive"}, {"measurement": "outcome", "setting": "[6]", "result": "inactive"}, {"measurement": "outcome", "setting": "[7]", "result": "inactive"}, {"measurement": "outcome", "setting": "[8]", "result": "inactive"}]}
{"smiles": "CCCCC(O)(Cn1cncn1)c1ccc(Cl)cc1Cl", "note": "(stereo unspecified)", "values": [{"measurement": "AC50", "setting": "[1]", "result": "75.1 µM (active)"}, {"measurement": "AC50", "setting": "[2]", "result": "83.9 µM (active)"}, {"measurement": "AC50", "setting": "[3]", "result": "79.3 µM (active)"}, {"measurement": "AC50", "setting": "[4]", "result": "72 µM (active)"}, {"measurement": "outcome", "setting": "[5]", "result": "inactive"}, {"measurement": "outcome", "setting": "[6]", "result": "inactive"}, {"measurement": "outcome", "setting": "[9]", "result": "inactive"}, {"measurement": "AC50", "setting": "[7]", "result": "75.2 µM (active)"}, {"measurement": "AC50", "setting": "[8]", "result": "50 µM (active)"}]}
{"smiles": "CC(C)N1C(=O)N(c2ccccc2)CSC1=NC(C)(C)C", "values": [{"measurement": "AC50", "setting": "[1]", "result": "59.9 µM (active)"}, {"measurement": "AC50", "setting": "[2]", "result": "74.6 µM (active)"}, {"measurement": "AC50", "setting": "[3]", "result": "89.1 µM (active)"}, {"measurement": "AC50", "setting": "[4]", "result": "77.1 µM (active)"}, {"measurement": "outcome", "setting": "[5]", "result": "inactive"}, {"measurement": "AC50", "setting": "[6]", "result": "50 µM (active)"}, {"measurement": "AC50", "setting": "[7]", "result": "72.2 µM (active)"}, {"measurement": "AC50", "setting": "[8]", "result": "78.7 µM (active)"}]}
{"smiles": "CCOP(=O)(OCC)Oc1nc(Cl)c(Cl)cc1Cl", "values": [{"measurement": "outcome", "setting": "[1]", "result": "inactive"}, {"measurement": "outcome", "setting": "[2]", "result": "inactive"}, {"measurement": "outcome", "setting": "[3]", "result": "inactive"}, {"measurement": "outcome", "setting": "[4]", "result": "inactive"}, {"measurement": "AC50", "setting": "[5]", "result": "60.2 µM (active)"}, {"measurement": "outcome", "setting": "[6]", "result": "inactive"}, {"measurement": "AC50", "setting": "[7]", "result": "78.7 µM (active)"}, {"measurement": "AC50", "setting": "[8]", "result": "61.5 µM (active)"}]}
